# Assay results: PubChem BioAssay
# Entries with a potency or affinity are not part of this list. Active and inactive are the calls of the source. How the calls were made is not given here.
# Test system: not listed separately
# Experiment: A549 cell cytotoxicity, dose response, cytotoxicity control, plate reader, cherry-pick, antagonist series (AID 743412)
# Details: series mostly up to 26 µM
row,SMILES,outcome
1,COc1ccc(N(CC(=O)NCc2cccs2)S(=O)(=O)c2ccc(C(C)=O)cc2)cc1,inactive
2,Cc1ccc(S(=O)(=O)N2[C@@H](CO)CO[C@H]2CC(=O)OCc2ccccc2)cc1,inactive
3,Cc1ccc(S(=O)(=O)N2CCCc3nc(-c4ccc(F)cc4)ccc32)cc1,inactive

# Test system: not listed separately
# Experiment: HepG2 cell cytotoxicity, dose response, cytotoxicity control, plate reader, cherry-pick, antagonist series (AID 743416)
# Details: series mostly up to 26 µM
row,SMILES,outcome
1,CC1CCN(c2ccc(-c3cccs3)nn2)CC1,inactive
2,Cc1ccc(Nc2nc3ccccc3s2)c(C)c1,inactive
3,CN(C(=O)COC(=O)c1nc(Cl)c(Cl)c(Cl)c1Cl)C1CCS(=O)(=O)C1 (stereo not drawn),inactive
4,O=C(COC(=O)c1ccccc1C(=O)c1ccc(Cl)c([N+](=O)[O-])c1)NC1CC1,inactive
5,N#Cc1cccc(-c2ccc(C3[C@@H]4CN(C(=O)c5ccccn5)C[C@H]3N4)cc2)c1 (stereo partly drawn),inactive
6,O=C(Nc1ccc(NC(=O)c2ccco2)nc1)c1ccco1,inactive
7,CCOc1ccc(C(=O)Nc2nnc(SCC(=O)NCC3CCCO3)s2)cc1 (stereo not drawn),inactive
8,N#C[C@@H]1[C@H](c2ccc(C#CC3CCCCC3)cc2)[C@@H](CO)N1S(=O)(=O)c1ccccc1,inactive
9,Cc1ccccc1-c1ccc([C@H]2[C@@H](CO)N3CCCCN(S(=O)(=O)c4ccc(F)cc4)C[C@@H]23)cc1,inactive
10,COc1ccc(-n2cc(C(=O)c3ccccc3O)cn2)cc1,inactive
11,N#C[C@@H]1[C@H](c2ccc(C#Cc3ccccc3F)cc2)[C@@H](CO)N1C(=O)C1CC1,inactive
12,Cc1ccccc1C(=O)Nc1ccc2c(c1)OCCO2,inactive
13,CC1CCCN(c2ncnc3c2cnn3-c2ccc(Cl)cc2)C1 (stereo not drawn),inactive
14,CC(C)CCn1cnc2c(oc3nc4c(cc32)CCCC4)c1=O,inactive
15,COc1ccc(S(=O)(=O)N(C)C[C@@H]2OCCCC[C@H](C)Oc3ccc(NS(=O)(=O)c4ccc(Cl)cc4)cc3C(=O)N([C@@H](C)CO)C[C@@H]2C)cc1,inactive
16,O=C(NCCc1ccc(Cl)cc1)c1ccc2c(c1)OCCO2,inactive
17,Cc1ccc2nc(-c3ccc(NC(=O)C4CCCO4)cc3)[nH]c2c1 (stereo not drawn),inactive
18,Cc1csc(NC(=O)c2ccc(N3CCCC3=O)cc2)n1,inactive
19,Cc1ccc(S(=O)(=O)N2CCCCC2)cc1NC(=O)c1ccc2c(=O)n3c(nc2c1)CCCCC3,inactive

row,SMILES,outcome
1,C[C@H]1CCCCO[C@@H](CN(C)C(=O)Nc2ccc(F)cc2)[C@@H](C)CN([C@@H](C)CO)C(=O)c2cc(NC(=O)C3CCCCC3)ccc2O1,inactive
2,Cc1cccc(-c2ccc([C@H]3[C@@H](CO)N4CCCCN(C(=O)c5cccnc5)C[C@@H]34)cc2)c1,inactive
3,Cc1ccc(-n2[nH]c(=O)c(-c3ccccn3)c2C)cc1,inactive
4,COc1ccc(S(=O)(=O)N(C)C[C@@H]2OCCCC[C@H](C)Oc3ccc(NS(=O)(=O)c4ccc(F)cc4)cc3C(=O)N([C@@H](C)CO)C[C@@H]2C)cc1,inactive
5,CCCNC(=O)N1[C@H](C#N)[C@H](c2ccc(C#Cc3ccc(F)cc3)cc2)[C@H]1CO,inactive
6,CC(=O)c1ccc(NC(=O)c2noc3c2CCC3)cc1,inactive
7,CCCc1nc(SCC(=O)N2CCC(Cc3ccccc3)CC2)c2c(=O)n(C)c(=O)n(C)c2n1,inactive
8,Cc1ccc(C#N)c(SCc2nnc(-c3ccc(Cl)cc3)o2)n1,inactive
9,O=c1[nH]c(CSc2ccccn2)nc2c1oc1ccccc12,inactive
10,Cc1cnc(NC(=O)COc2ccccc2Cl)s1,inactive
11,Cc1ccc(C(=O)Nc2ccc3c(c2)OCCO3)cc1,inactive
12,CO[C@@H]1CN(C)C(=O)c2cc(NC(C)=O)ccc2OC[C@@H](C)N(Cc2ccc(F)cc2)C[C@@H]1C,inactive
13,COc1ccc(-c2cc(-c3ccccc3)no2)cc1,inactive
14,CC(=O)N1CCCCN2[C@H](CO)[C@H](c3ccc(-c4cccc(C)c4)cc3)[C@@H]2C1,inactive
15,CCOc1ccc(C(=O)NCCc2ccccc2)cc1,inactive
16,CN1CCN(c2ccc(NC(=O)N3CCc4ccccc43)cc2)CC1,inactive
17,c1ccc(-c2cn3c4c(sc3n2)CCCC4)cc1,inactive
18,COCCOc1cc(NCc2ccccc2)c2ncn(C(C)C)c2c1,inactive

# Biological target: Melanocortin receptor 4 (Homo sapiens) (UniProt P32245)
# Experiment: MC4R antagonists, dose response, counter-screen for LGR2 antagonist project, cell-based, plate reader, cherry pick (AID 743444)
# Details: MC4R-expressing cells, antagonist mode; series mostly up to 35 µM
row,SMILES,outcome
1,COc1ccc(N(CC(=O)NCc2cccs2)S(=O)(=O)c2ccc(C(C)=O)cc2)cc1,inactive
2,Cc1ccc(S(=O)(=O)N2[C@@H](CO)CO[C@H]2CC(=O)OCc2ccccc2)cc1,inactive
3,Cc1ccc(S(=O)(=O)N2CCCc3nc(-c4ccc(F)cc4)ccc32)cc1,inactive
